Anthrax LF prot: blocks Bacillus anthracis lethal factor protease; P15917; multiplex microsphere protease cleavage assay, LF; inhibition, % at 10 µM; hit rate 0.12% among 360,000; AID 588501; further: plate controls were buffer without enzyme for full effect and enzyme alone for no effect
BoNT F protease: inhibitors of Botulinum neurotoxin F light chain protease | Multiplex microsphere protease cleavage assay, flow cytometry | inhibition, % at 10 µM | hit rate 0.22% among 360,000; in the data active means inhibition above about 35%, passing the limit was not always enough; inconclusive means no clear call, values can overlap the other calls; further: plate controls were buffer without enzyme for full effect and enzyme alone for no effect
BoNT A protease: blocks Botulinum neurotoxin A light chain protease; inhibition, % at 10 µM; multiplex microsphere protease substrate cleavage, flow cytometry; hit rate 0.17% among 360,000; further: plate controls were buffer without enzyme for full effect and enzyme alone for no effect
MazEF act: increases E. coli MazEF RNase cleavage of RNA; P0AE70; FAM/BHQ RNA-DNA oligo cleavage fluorescence, 5 h; activation, % at 20 µM; hit rate 0.32% among 350,000; in the data active means activation above about 50%
Target sequence (P0AE70 whole entry, looked up): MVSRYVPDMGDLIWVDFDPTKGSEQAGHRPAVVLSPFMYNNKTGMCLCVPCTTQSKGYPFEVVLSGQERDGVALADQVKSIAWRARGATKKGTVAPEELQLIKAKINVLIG
Autofluor counter: counter-screen for toxin protease inhibitors: compound fluorescence. compound autofluorescence counterscreen, microsphere flow cytometry; stronger effect = higher value. fluorescence intensity (no concentration beside the values). hit rate 3.1% among 360,000. AID 624483; in the data active means fluorescence intensity above about 16000; inconclusive means no clear call, values can overlap the other calls
* marks the source's active call; other numbers are inactive results; ? = inconclusive; / = no result given; + = active, no number. This is a sample that favours compounds with a hit; in the whole collection about 3.6% have one here. Unless noted, no stated cut-off is given here; in the data, active means inhibition above about 30%; inconclusive means no clear call, values can overlap the other calls; inactive means below that.

SMILES	Anthrax LF prot	BoNT F protease	BoNT A protease	MazEF act	Autofluor counter
O=C(COC(=O)[C@@H]1CC(O)CN1S(=O)(=O)c1ccc2c(c1)OCCO2)Nc1cc(F)ccc1F (stereo not given in full)	-1.6	-6.0	-0.1	-4.3	5575
CC1(C)CC(=O)c2cc(OCC(=O)O)ccc2O1	-7.2	-4.2	-2.5	-6.9	24044*
O=C1C(Cc2ccc(Br)cc2)SC(=Nc2ccccc2)N1c1ccccc1 (stereo not given)	-1.7	35.6*	1.8	-6.1	2035
O=[N+]([O-])c1ccc(Cc2ccccn2)c([N+](=O)[O-])c1	8.0	?	-3.4	10.6	3969
CN1OC[C@@H]2CN(S(=O)(=O)c3cc(Cl)cc(Cl)c3)[C@H](c3ccc(-c4ccc(C#N)cc4)cc3)C[C@@H]21	-0.6	-3.5	0.6	/	5820
Cc1ccc(OCC(O)Cn2c(=N)n(Cc3ccccc3)c3ccccc32)cc1 (stereo not given)	-2.9	-2.9	-1.1	23.8	22794*
COC(=O)c1ccc(Cl)c(NC(C)=O)c1	0.7	-4.6	?	5.0	21958*
Cn1c(-c2ccc3c(c2)OCO3)cnc1NCc1ccccc1Cl	-1.9	-0.3	-0.3	5.5	4272
COc1ccc(CN2C(=O)c3cccnc3C2=O)cc1S(=O)(=O)NC(C)C	3.4	-4.2	-0.7	-0.4	3942
CCN1CCN(Cc2nc3cc(NC(=O)COc4ccc([N+](=O)[O-])cc4)ccc3n2C)CC1	2.0	1.9	0.2	11.0	5167
COc1ccc(-c2nnc(-c3cccnc3)o2)cc1OC	-1.6	-9.3	-7.2	-1.5	24717*
CNC(=S)N/N=C1\C(=O)c2cccc3cccc1c23	6.5	-413.9	-20.5	-2.3	17615*
Cc1ccc2c(c1)N(CCC(=O)N1CCC3(CC1)OCCO3)C(=O)C(C)O2 (stereo not given)	-9.7	1.2	0.8	-7.3	6156
O=C(Nc1ccc(Oc2ccc(NC(=O)Nc3ccc([N+](=O)[O-])cc3)cc2)cc1)Nc1ccc([N+](=O)[O-])cc1	-3.1	8.2	4.3	-11.1	3338
COc1ccc(N2CCN(C3CCCN(C(=O)CN4CCCC4=O)C3)CC2)cc1 (stereo not given)	-1.6	-1.9	0.5	7.5	5791
Cc1cc(C)n2nc(NCc3ccccc3)nc2n1	0.3	-2.8	?	2.6	20633*
CC(=O)c1ccc(S(=O)(=O)Nc2ccc(-c3cn4c(n3)SCC4)cc2)cc1	-1.5	-8.9	-0.6	1.2	2674
CC1Cc2cc(/C(O)=C3/C(=O)C(=O)N(CCCn4ccnc4)C3c3cccnc3)ccc2O1 (stereo not given)	-4.3	-5.0	-2.9	-2.7	17226*
O=C(CSc1ccc(Cl)cc1)NC(=O)c1ccccc1	-0.9	-5.6	-3.2	-11.5	4317
COc1ccc(C2=NOC3(CC(=O)N(c4ccc(C)cc4)C3=O)C2)c(OC)c1 (stereo not given)	1.3	2.7	2.5	3.8	22248*
CSc1ccc(S(=O)(=O)NCc2ccccc2)cc1	0.2	1.7	0.8	-4.4	22207*
OCCSc1c(F)c(SCCO)c(SCCO)c(F)c1SCCO	0.5	1.8	-0.1	0.6	23508*
CCOC(=O)c1ccc(N2C(=O)CC(N3CCN(Cc4ccccc4)CC3)C2=O)cc1 (stereo not given)	-6.0	-1.9	-0.1	0.9	2513
O=C(Cn1nc(-c2ccccc2)ccc1=O)NCC1COCCO1 (stereo not given)	-5.2	6.9	4.3	7.7	19171*
CN1CCN(C(=O)C2CC(=O)N(c3ccc(Cl)cc3)C2)CC1 (stereo not given)	-1.2	-3.7	-1.7	6.1	6687
SMILES	Anthrax LF prot	BoNT F protease	BoNT A protease	MazEF act	Autofluor counter
CC(=O)C1C(c2ccncc2)NC(=O)NC1(O)C(F)(F)F (stereo not given)	-0.8	0.3	0.6	-0.2	22926*
CCOC(=O)C(Sc1nnc2c3ccccc3n(CC)c2n1)C(=O)OCC	0.3	0.4	0.4	-0.7	16233*
CCN1C(=O)/C(=C2\C=Cc3ccccc3N2CC)OC1=S	-1.6	-6.9	-0.7	234.6*	10575
C=CCN(c1ccccc1OC)S(=O)(=O)c1cccc(C(=O)NCC(c2ccc(OC)cc2)N2CCCC2)c1 (stereo not given)	-8.6	-1.0	-3.5	-30.5	23106*
CCOC(=O)C1=C(c2ccccc2)N=c2s/c(=C\c3cc(OC)c(OC)c(OC)c3)c(=O)n2C1c1cccs1 (stereo not given)	33.9*	19.0	41.1*	-61.9	3932
CCc1noc(C)c1C(=O)N(C)CC(=O)Nc1ccc(F)c(F)c1F	1.0	-2.0	-3.2	-2.1	5529
CC1CCN(C(=O)c2cc3nc(-c4ccccc4)cc(-c4ccccc4)n3n2)CC1	0.3	-2.2	-2.2	-12.9	20793*
CN1C(=O)CC(N2CCN(c3ccc(Cl)c(Cl)c3)CC2)C1=O (stereo not given)	-0.5	2.1	-0.1	4.2	16251*
O=C(CCc1nc(-c2ccccc2)no1)NCCc1ccccc1	-10.0	1.5	3.1	-5.4	22301*
CCCCOC(=O)c1ccc(NC(=O)CSC2=Nc3ccccc3C3CC=NN23)cc1 (stereo not given)	-2.1	-4.5	-1.1	-20.9	22279*
CCN(CC)C(=O)Oc1ccc2c(=O)c(-c3ccccc3)coc2c1	-0.3	4.0	1.8	-18.0	21592*
O=C(N/C(=C\c1cccc(Br)c1)C(=O)N1CCCCC1)c1ccco1	21.8	-2.4	-2.4	1.9	3251
O=C1NCCN1C(=O)c1ccco1	-0.2	-2.5	-1.6	9.7	22557*
COc1cccc(CN2CCC2(C)C(=O)Nc2cccc(Oc3ccccc3)c2)c1F (stereo not given)	-1.0	-0.5	0.2	/	2858
O=C1Nc2c(c(=O)[nH]c(=O)n2Cc2ccccc2)C1(NS(=O)(=O)c1ccccc1)C(F)(F)F (stereo not given)	-6.7	-9.1	-1.0	6.2	3741
O=C(Nc1cccn2ncnc12)c1ccc(Cl)cc1	-9.3	-6.2	?	4.1	23079*
Cc1ccc(S(=O)(=O)NN=C2CCC(C(C)(C)C)CC2)cc1[N+](=O)[O-] (stereo not given)	0.2	-3.0	0.9	115.0*	1901
CCN(CC)S(=O)(=O)c1ccc(C(=O)NCc2nnc(SCC(=O)OC)n2C)cc1	0.8	14.9	13.5	0.8	18096*
Cc1[nH]n(-c2ccc([N+](=O)[O-])cc2)c(=O)c1C=NCCN1CCN(C(=O)c2ccc(F)cc2)CC1	0.5	-1.6	?	3.9	20052*
O=C1CC(SCc2nc3ccccc3[nH]2)C(=O)N1c1ccc(F)c(Cl)c1 (stereo not given)	-4.0	-2.6	-0.1	5.1	22834*
Cc1cccc(C(=O)N[C@@H](C)C(=O)N2CCN(c3ncccn3)CC2)c1	-2.8	19.4	4.0	4.1	?
Cc1nc(-n2nnc3ccccc32)c2c3c(sc2n1)CCCC3	-4.4	2.0	0.7	-6.3	10359
O=C(COc1ccc(Br)cc1)Nc1ccc(-c2nnc(-c3ccco3)o2)cc1	1.1	-7.6	-7.3	-5.5	21839*
COc1ccc(CCNC(=O)C2CC(=O)N(C3CCCCCCC3)C2)cc1OC (stereo not given)	-1.6	-3.4	-3.1	-17.3	24165*
COc1ccc(-n2nnnc2S(=O)(=O)Cc2ccc(C(=O)O)cc2)cc1	-11.4	3.3	5.9	1.2	17765*
Cc1ccc(/C=N/n2c(-c3ccncc3)n[nH]c2=S)o1	-0.1	0.7	-1.4	-4.7	2354
O=S(=O)(c1ccc(Cl)c(F)c1)N1CCC(c2nc(-c3ccncc3)no2)CC1	-3.6	-2.9	-2.7	-8.1	21243*
CCOC(=O)CSc1nnc(NC(=O)c2cccc(S(=O)(=O)N3CCCCCC3)c2)s1	-1.0	0.5	-0.4	2.6	24044*
O=C(Cc1ccccc1[N+](=O)[O-])OCC(=O)N1CCN(c2ccccc2)CC1	-1.3	3.9	0.8	5.1	5355

Source: PubChem BioAssay (several laboratories)
